The results in this text go back to PubChem BioAssay (NCI).

SMILES strings stand for the structures. “And” between values parts separate entries of the source, which are not always exact repeats. Equal values may be shown once. About 79,000 compounds went through this panel and 15% of them were active in at least one assay; those are over-represented in the sample as a whole. Where a structure was tested more than once in an assay, its records may differ in their call. The source made the active and inactive calls. Cut-off read from the data, not from the text of the source: active = growth inhibition above about 70%; inactive = the rest.

The nature of the experiment: NCI Yeast Anticancer Drug Screen. Data for the cln2 rad14 strain (AID 165).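 Note: 0% = growth equal to vehicle treated cultures.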 The conditions noted are these: S. cerevisiae cln2 rad14 strain, stronger effect = higher value. As for the experimental part:
Growth inhibition of yeast strains with defined genetic alterations is measured as a screen for potential anti-cancer activity. Selected strains with alterations in DNA damage repair or cell cycle control were exposed to compounds and growth inhibition was measured relative to vehicle treated controls. The strain used in this assay is cln2 rad14

The mark [1] stands for this setting: at 5.0 µM (retest, dose inferred, filed as 0.5).
Where [2] appears, read: at 50.0 µM (retest, dose inferred, filed as 5.0).

On to `CCCC/C=C/C(C)(C(=O)OCC)C(=O)OCC`, for which the growth inhibition is, setting by setting: under setting [1], -6% (inactive); under setting [2], 32% (inactive); (at 50.0 µM) 58.5% (inactive).
The corresponding values for `Cc1cc(C)c(NC(=S)NC(=O)c2ccccc2)cc1C` are -4% (inactive), 15% (inactive) and 2.25% (inactive).
Consider `Cc1cc(N(CCOS(C)(=O)=O)CCOS(C)(=O)=O)ccc1C=Nc1ccc(-c2csc(-c3ccccc3)n2)c(Cl)c1`, for which the growth inhibition reads like this: under setting [1], 29% (inactive) and -6% (inactive); under setting [2], -5% (inactive) and 95% (active); (at 50.0 µM) 82.8% (active) and 92.5% (active).
Consider `NNC(=O)CCc1cc2ccccc2c2ccccc12`, for which the growth inhibition is, setting by setting: under setting [1], 11% (inactive); under setting [2], 98% (active); (at 50.0 µM) 98% (active).
Consider `O=C(c1ccc([N+](=O)[O-])cc1)C1N=NCC1c1ccccc1` (configuration not stated), for which the growth inhibition is 5% (inactive) under setting [1], 27% (inactive) under setting [2] and 55.6% (inactive) (at 50.0 µM).
Consider `COc1cc2cc3c4cc(OC)c(OC)cc4cc[n+]3c(C)c2cc1OC`, for which the growth inhibition by setting is: under setting [1], 61% (inactive); under setting [2], 26% (inactive); (at 50.0 µM) 15.2% (inactive).
As for `O=C1C=C(Cl)C(=O)N1c1cccc(Cl)c1`, the growth inhibition by setting is: under setting [1], 3% (inactive); under setting [2], 98% (active); (at 50.0 µM) 99.4% (active).
In the case of `COC(=O)Oc1cc(Cl)c(Cl)cc1Cl`, the growth inhibition under setting [1] is 3% (inactive), the growth inhibition under setting [2] was 52% (inactive) and the growth inhibition (at 50.0 µM) was 22.6% (inactive).
As to `CNC(=O)OCc1c(COC(=O)NC)c2n(c1C)-c1ccc(OC)cc1CCC2`, the growth inhibition runs as follows: under setting [1], 45% (inactive); under setting [2], 98% (active); (at 50.0 µM) 88.2% (active).
For the compound `COc1cc(C2c3cc4c(cc3OC(OC(C)=O)C2C)OCO4)cc(OC)c1OC` (configuration not stated), the growth inhibition under setting [1] was -14% (inactive), the growth inhibition under setting [2] was 3% (inactive) and the growth inhibition (at 50.0 µM) was -13.1% (inactive).
For `CCc1cc(O)c(Cl)c(C)c1Cl`, the growth inhibition was 46% (inactive) under setting [1], 70% (active) under setting [2] and 35% (inactive) (at 50.0 µM).
In the case of `COc1ccc2[nH]cc([C@@H]3C4CCC(C4)[C@H]3NCc3cccc(CN[C@H]4C5CCC(C5)[C@@H]4c4c[nH]c5ccc(OC)cc45)c3)c2c1`, the growth inhibition is 27% (inactive) under setting [1]; 99% (active) under setting [2]; 99.2% (active) and 77.3% (active) (at 50.0 µM).
As to `O=[N+]([O-])c1ccc(N/N=C/Cc2ccccc2)c([N+](=O)[O-])c1`, the growth inhibition was 7% (inactive) under setting [1], -3% (inactive) under setting [2] and -7.05% (inactive) (at 50.0 µM).
For the compound `Cc1sc2ccc3ccccc3c2[n+]1C`, the growth inhibition reads like this: under setting [1], 47% (inactive) and -10% (inactive); under setting [2], 32% (inactive) and 15% (inactive); (at 50.0 µM) 87.2% (active) and 77.2% (active).
